# High-throughput results as filed in PubChem BioAssay.
# D1 PAM: enhances dopamine response at the human D1 receptor; P21728; HEK293 TREx D1 cells, calcium flux, dopamine EC20 potentiation; potentiation, % at 10 µM; hit rate 0.036% among 360,000; in the data active = potentiation above about 30%; also: 0% is about no effect
# D1 ag: agonists of human D1 dopamine receptor. HEK293 T-REx D1 cells, calcium flux, agonist mode. activation, % at 2 µM. hit rate 1% among 360,000. AID 504660; also: 0% is about no effect
#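 Agonism was scored from calcium flux recorded over 180 s (1 read/s) after pintool compound addition, following a 10-cycle baseline. Cells were inducible force-coupled HEK293 TREx D1, plated overnight at 30 C and loaded with no-wash calcium dye.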
# TRHR enhancer: allosterically enhances the human TRH receptor; P34981; TRHR cells, fluo-8 calcium fluorescence, EC20 TRH enhancement; enhancement, % at 2 µM; hit rate 0.66% among 360,000; in the data active = enhancement above about 30%; also: 0% is about no effect
# Target sequence (P34981 whole entry, looked up): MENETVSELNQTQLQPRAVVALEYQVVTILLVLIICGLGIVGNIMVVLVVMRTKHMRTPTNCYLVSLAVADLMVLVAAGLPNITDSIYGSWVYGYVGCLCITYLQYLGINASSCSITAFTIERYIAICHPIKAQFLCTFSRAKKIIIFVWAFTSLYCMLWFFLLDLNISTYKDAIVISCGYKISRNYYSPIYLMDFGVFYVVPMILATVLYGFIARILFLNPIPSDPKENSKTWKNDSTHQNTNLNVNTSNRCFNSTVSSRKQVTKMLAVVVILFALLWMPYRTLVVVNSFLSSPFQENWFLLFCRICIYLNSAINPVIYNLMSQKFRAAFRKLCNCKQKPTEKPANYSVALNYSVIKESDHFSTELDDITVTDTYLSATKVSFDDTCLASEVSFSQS
#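 TRHR-expressing cells loaded with fluo-8 calcium dye were read kinetically (ex 480/em 530) during compound addition, then stimulated with an EC20 of TRH (10 nM final). Enhancement of the Gq-mediated intracellular calcium response was scored.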
# LDHA block: inhibitors of human lactate dehydrogenase A; P00338; purified LDHA, NADH/diaphorase-resazurin fluorescence; active compounds read low; activity change, % (values are at about 110 or 230 µM); hit rate 0.15% among 480,000; in the data active = activity change below about -30%;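 also: plate controls were DMSO wells for no effect and wells without enzyme for full effect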
#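 Remaining NADH was detected by diaphorase (0.133 mg/mL) converting 37 µM resazurin to fluorescent resorufin, read at 0 and 20 minutes. The preceding 5-minute room-temperature reaction used 2 nM LDHA, 0.2 mM sodium pyruvate and 0.06 mM NADH at pH 7.4.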
# TRHR agonist: activates the human TRH receptor. P34981. TRHR cells, calcium flux fluo-8, FDSS agonist mode. activation, % at 2 µM. hit rate 0.18% among 360,000. AID 493084; also: 0% is about no effect
#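 Steps: seed TRHR cells overnight; add fluo-8 no-wash Ca dye, RT 30 min–1.5 h; record 10 s baseline; pin-transfer compounds; monitor fluorescence 1 cycle/s for the agonist window. Calcium increases flag candidate agonists.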
# D1 antag: blocks dopamine activation of the human D1 receptor; HEK293 TREx D1 cells, calcium flux, dopamine EC80; active compounds read low; P21728; hit rate 3.2% among 360,000; activity change, negative = inhibition, % at 10 µM; AID 504652; in the data active = activity change below about -30%; also: % is scaled to controls: 0 for no effect and ±100 for the full control effect
#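 Tetracycline-induced HEK293 Trex D1 cells, force-coupled to calcium, dye-loaded; compounds added and read 180 s, then EC80 dopamine added and calcium flux tracked kinetically another 180 s.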
# * hit, by the source's call; . = no result shown. Hits are enriched below; roughly 3.6% of the tested compounds scored in any of these assays. Rule as the data show it, unless noted: active = activation above about 30%; inactive = the rest.
SMILES,D1 PAM,D1 ag,TRHR enhancer,LDHA block,TRHR agonist,D1 antag
O=C(c1ccc2c(=O)n3c(nc2c1)CCCCC3)N1CCN(c2ccc(Cl)cc2)CC1,-7,1,-1,3,-1,-13
Cn1c(=O)c2cc(S(=O)(=O)N3CCOCC3)ccc2n(C)c1=O,5,-1,14,0,-1,-31*
COc1ccc(-c2c(C)oc3cc(OCCN4CCC(C(N)=O)CC4)ccc3c2=O)cc1,.,.,.,3,.,.
C/C(=N\NC(=O)CSc1nc2ccccc2o1)c1ccc(O)cc1,5,2,-1,-2,0,1
CSc1cccc(NC(=O)/C=C/c2cccc3ccccc23)c1,.,.,.,3,.,.
N#CC1=C(S)N(c2ccccc2)C(c2ccc(-c3ccc(Cl)c(Cl)c3)o2)NC1=O (stereo not drawn),-1,63*,1,0,2,-17
CCCCc1c(C)[nH]n(-c2nc(C)c(C(=O)Nc3ccccc3)s2)c1=O,.,.,.,-3,.,.
CCOc1ccc(NC(=O)c2ccc3c(c2)NC(=O)CS3)cc1,.,.,.,3,.,.
CCc1ccc(CNc2ccc3c(c2)ncn3C)cc1,2,2,31*,23,0,-10
CSc1ccc(CN2CCN(Cc3ccc([N+](=O)[O-])cc3)CC2)cc1,-12,8,-2,-8,0,-37*
Cc1ccc(-n2nc3c(N4CCC(C(=O)NCCc5ccccc5)CC4)nnc(C)c3c2C)cc1,-3,5,2,-3,0,-72*
CCc1ccc(Nc2cc(=O)n(C3CCCCC3)c(=O)[nH]2)cc1,-3,34*,-5,1,7,-35*
O=C(/C=C/c1ccc2c(c1)OCO2)N1CCCCC1,-2,2,-7,-13,0,-30*
CCCC(=O)N1CCCCC1C(=O)O (stereo not drawn),.,.,.,2,.,.
O=C(NCc1ccccc1CN1CCCC1)c1cccc(S(=O)(=O)N2CCCC2)c1,-2,3,7,-11,0,-13
Cc1ccc(SCc2nc(-c3ccc(C(=O)NCc4cccnc4)cc3)oc2C)cc1,.,.,.,4,.,.
O=C(Cc1ccccc1)N/N=C/c1cccs1,0,0,1,-6,0,-5
CCc1nnc(CSc2nnc(Nc3ccc(C(C)C)cc3)s2)o1,.,.,.,2,.,.
CC(=O)c1cccc(NC(=O)COc2c(C)[nH]ccc2=O)c1,.,.,.,6,.,.
c1ccc(Cn2nnc3c(N4CCC5(CC4)OCCO5)ncnc32)cc1,-7,-2,-2,0,0,-4
CCC(CC)C(=O)NCCc1ccc(S(N)(=O)=O)cc1,-3,1,1,0,1,-42*
COc1ccc(CCC(=O)NNC(=O)Cn2nc(C)cc2C)cc1,-11,4,15,-12,1,-58*
Cc1ccccc1N1C(=O)CC(Nc2ccc3c(c2)OCO3)C1=O (stereo not drawn),-3,7,-4,0,-1,-4
C=CCSc1nc(-c2cccs2)cc(C(F)(F)F)c1C#N,.,.,.,10,.,.
CCN(CC)c1ccc(NC(=O)c2cc(S(=O)(=O)N3CCc4ccccc43)cn2C)c(C)c1,-3,1,-2,3,0,-34*
SMILES,D1 PAM,D1 ag,TRHR enhancer,LDHA block,TRHR agonist,D1 antag
CCOc1ccc(C(=O)Nc2cccc3ccc(C)nc23)cc1Cl,.,.,.,-3,.,.
CC(C)Sc1oc(-c2ccco2)nc1S(=O)(=O)c1ccccc1,6,1,9,8,0,-48*
COc1ccc(C2/C(=C(/O)c3ccc4c(c3)CC(C)O4)C(=O)C(=O)N2Cc2cccnc2)cc1 (stereo not drawn),2,0,14,0,0,-42*
CCCN(c1ccccc1F)S(=O)(=O)c1cc(-c2cc(C)no2)ccc1OC,-8,6,0,-2,0,-46*
C=CCSc1ncc(CO)n1Cc1ccccc1,2,-1,5,-2,-1,-50*
CC1CN(c2ccc([N+](=O)[O-])c(NCCOc3ccc(Cl)cc3)c2)CC(C)N1 (stereo not drawn),-5,39*,3,3,2,-9
COc1ccc(CCn2cc(C#N)c(=O)[nH]c2=O)cc1OC,-3,0,38*,-6,1,20
COc1ccc(C(CCN2CCCCC2)c2c(OC)cc(OC)c3c(-c4ccccc4)cc(=O)oc23)cc1 (stereo not drawn),-10,55*,5,1,1,-43*
Cc1cccc(C)c1Nc1c(-c2ccccn2)nc2c(C)cccn12,-2,5,-2,0,0,-48*
COc1cc(CN2CCNC(=O)C2CC(=O)NC2CCCCC2)cc(OC)c1 (stereo not drawn),1,5,19,6,0,12
COc1ccc(-c2noc(N3CCC(C(=O)Nc4ccc(F)cc4F)CC3)n2)cc1,-10,8,14,-6,-1,0
CC(C)N1CCN(S(=O)(=O)c2ccc3ccccc3c2)CC1,-1,2,5,-19,-1,-92*
C/C(=N\NC(=O)CSc1nc2ccccc2o1)c1cccc(O)c1,-4,6,9,-2,0,-35*
Cc1ccc(S(=O)(=O)N(C)Cc2ccc(C(=O)N/N=C3\CC(=O)CC(C)(C)C3)cc2)cc1,-4,-1,-1,-6,0,-42*
COc1ccc(Cn2c(=O)c3oc4ccccc4c3n(Cc3cccc(F)c3)c2=O)cc1,-6,9,0,-17,0,6
CN(CC(=O)Nc1cccc(F)c1)C(=O)c1ccc(C(=O)c2ccccc2)cc1,-6,18,-5,-3,4,-60*
COc1ccccc1-c1coc2cc(OC(=O)c3ccccc3)ccc2c1=O,.,.,.,9,.,.
C=CCN1C(=O)/C(=C2/Sc3ccccc3N2CC)SC1=S,-1,5,-1,-6,0,16
CCCc1cc(=O)[nH]c(Nc2ccc(OCC)cc2)n1,4,9,-6,-8,0,-84*
CCN(CC)C(=O)Cn1cc(C(=O)C(=O)NCCCN2CCOCC2)c2ccccc21,0,2,-1,1,0,-34*
Cc1cc(C)c(S(=O)(=O)Nc2cccc(-c3cn4ccc(C)cc4n3)c2)c(C)c1,.,.,.,-2,.,.
CCOc1cccc2cc(S(=O)(=O)c3ccc(Cl)cc3)c(=O)oc12,.,.,.,23,.,.
COc1ccc(NC(=O)Nc2nnc(N3CCCC3)s2)cc1OC,.,.,.,9,.,.
Cc1ccc(S(=O)(=O)N2CCCN(S(=O)(=O)c3ccc(C)cc3)CC2)cc1,-6,12,-1,-10,0,-34*
COc1cccc(N/C(SCc2ccccc2F)=C(/C#N)C(=O)NCc2cccs2)c1,-3,34*,-3,-4,2,-40*
